Experiment [1] can be described thus: sensitizers of A549 cells to miR-34 induction, primary screen, imaging, A549 dox-inducible miR-34, nuclei and caspase counts (AID 1347080). The settings on record: A549 miR-34 inducible, Hoechst nuclei count, 48 h.
The nature of experiment [2]: survival rescue of mitochondrial mutant cells in low glucose, primary screen, MELAS cybrids, Rieske KO mouse fibroblasts, CellTiter-Glo (AID 1508586;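 active = mean z-score across replicates of 1.96 or higher in either the MELAS or the Rieske mutant cell line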;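 also: z relative to plate mean and SD of compound and empty wells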). In general terms: ATP-based viability assays read luminescence as a measure of living cells.
Experiment [3] has as its target NAD(+) hydrolase SARM1 (Homo sapiens) (UniProt Q6SZW1). Briefly: SARM1 TIR NADase inhibitors, cell lysate, NAD-Glo luminescence (AID 1508614;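 active = compound whose remaining NAD level is above about 45 nM, limit read from the data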;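 also: higher remaining NAD means stronger inhibition of SARM1 NADase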). The following applies: SAM-TIR HEK293T lysate NADase, at 1 µM, stronger effect = higher value.
For experiment [4], the target named is Mitogen-activated protein kinase 7 (Homo sapiens) (UniProt Q13164). Briefly: ERK5 transactivation activators in reporter cells, primary screen, cell-based, HTS (AID 1508626;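 active = luciferase signal above three times the same-plate solvent-only control wells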;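 also: luciferase driven by Gal4-ERK5 fusion binding five Gal4 sites before minimal TATA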). The settings on record: HeLa Gal4-ERK5 transactivation, 18 h, at 5 µM, stronger effect = higher value.
Mitogen-activated protein kinase 7 (Homo sapiens), sequence (Q13164 whole entry, looked up, the tested form may be a part): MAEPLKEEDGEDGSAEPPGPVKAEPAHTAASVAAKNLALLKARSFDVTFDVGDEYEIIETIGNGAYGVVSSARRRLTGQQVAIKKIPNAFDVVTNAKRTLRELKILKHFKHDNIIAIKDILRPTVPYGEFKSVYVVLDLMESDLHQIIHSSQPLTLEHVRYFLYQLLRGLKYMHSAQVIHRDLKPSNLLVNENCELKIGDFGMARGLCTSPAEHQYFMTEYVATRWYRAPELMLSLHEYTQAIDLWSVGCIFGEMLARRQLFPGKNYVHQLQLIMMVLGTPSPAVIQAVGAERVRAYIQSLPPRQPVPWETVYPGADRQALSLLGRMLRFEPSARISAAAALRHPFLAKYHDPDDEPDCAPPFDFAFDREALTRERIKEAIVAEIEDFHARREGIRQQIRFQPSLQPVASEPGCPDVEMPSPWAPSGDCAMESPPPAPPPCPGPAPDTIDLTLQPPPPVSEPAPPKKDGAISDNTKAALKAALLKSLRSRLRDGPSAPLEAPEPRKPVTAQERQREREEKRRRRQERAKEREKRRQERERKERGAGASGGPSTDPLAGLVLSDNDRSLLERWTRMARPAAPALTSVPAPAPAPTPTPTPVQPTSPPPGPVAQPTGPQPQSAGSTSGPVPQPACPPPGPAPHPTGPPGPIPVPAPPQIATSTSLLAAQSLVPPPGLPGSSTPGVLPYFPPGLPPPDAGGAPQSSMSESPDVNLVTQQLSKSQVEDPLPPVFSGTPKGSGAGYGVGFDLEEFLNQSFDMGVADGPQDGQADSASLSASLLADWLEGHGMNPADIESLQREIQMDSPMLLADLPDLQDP
Experiment [5] is described as follows: LFS_MB_P medulloblastoma growth inhibition, cell-based, chromothripsis tumors, cisplatin or BGB combos (AID 1671449; in the data active = inhibition above about 80%;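 also: cells exposed for 96 hours; 0% = vehicle DMSO and 100% = killing by high DMSO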). The following applies: LFS_MB_P medulloblastoma cells.
The nature of experiment [6]: HDN33 neuroblastoma growth inhibition, cell-based, chromothripsis tumors, cisplatin or BGB combos (AID 1671450; in the data active = inhibition above about 80%;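 also: cells exposed to compound for four days; 0% = vehicle DMSO and 100% = cell killing by high DMSO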). The following applies: HDN33 neuroblastoma cells, stronger effect = higher value.
The nature of experiment [7]: ICB984 medulloblastoma cell growth inhibition, synergistic combos for chromothripsis tumors, cisplatin or BGB combos (AID 1671451; call rule not given here;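 also: cells exposed for 96 hours before readout; 0% = vehicle DMSO and 100% = killing by high DMSO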). The following applies: ICB984 medulloblastoma cells, drug combinations, stronger effect = higher value.
The nature of experiment [8]: LFS_MB_1R medulloblastoma cell growth inhibition, synergistic combos for chromothripsis tumors, cisplatin or BGB combos (AID 1671452; in the data active = inhibition above about 80%;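 also: cells exposed for 96 hours before readout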). The following applies: LFS_MB_1R medulloblastoma cells, stronger effect = higher value.
Experiment [9] is described as follows: HTB85 osteosarcoma cell growth inhibition, synergistic combos for chromothripsis tumors, BGB or cisplatin IC20 combos (AID 1671453; in the data active = inhibition above about 80%;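 also: cells exposed for 96 hours before readout; 0% = vehicle DMSO and 100% = high DMSO killing control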). The settings on record: HTB85 osteosarcoma cells, drug combinations, stronger effect = higher value.
The nature of experiment [10]: CRL2098 osteosarcoma cell growth inhibition, synergistic combos for chromothripsis tumors, BGB or cisplatin IC20 combos (AID 1671454; in the data active = inhibition above about 80%;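 also: cells exposed for 96 h before readout; 0% = vehicle DMSO and 100% = killing by high DMSO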). The settings on record: CRL2098 osteosarcoma cells, drug combinations, stronger effect = higher value.
A short description of experiment [11]: HD-MB03 medulloblastoma cell growth inhibition, synergistic combos for chromothripsis tumors, BGB or cisplatin IC20 combos (AID 1671455; in the data active = inhibition above about 83%;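 also: 0% = vehicle DMSO and 100% = high DMSO as cytotoxic control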). The settings on record: HD-MB03 medulloblastoma cells, stronger effect = higher value.
Experiment [12] can be described thus: viability rescue of complex I mutant cybrids, primary screen, cell-based, galactose medium, ATP luminescence (AID 1645843;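 active = z-score of at least 1.8 in each of two replicates, scored against plate mean and spread of sample wells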;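 also: positive z means more ATP and so rescue of galactose-driven cybrid death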). The following applies: complex I mutant cybrid cells, 72 h, stronger effect = higher value.
Setting [13] is: stronger effect = lower value, cell number ratio, induced over uninduced.
Setting [14] is: measured here: relative caspase fold change +Dox/-Dox.
[15] abbreviates: measured here: total cells with miR-34 induction, stronger effect = lower value.
Setting [16] is: measured here: total cells without miR-34 induction.
Setting [17] is: MELAS cybrid survival, CellTiter-Glo 48 h, stronger effect = higher value.
Where [18] appears, read: Rieske KO mouse fibroblast survival, CellTiter-Glo 72 h.
Setting [19] is: measured here: combination with BGB IC40, at 0.05 µM.

This note sets out measurements from PubChem BioAssay.

Several values for one entry are separate records, joined by “and”; a condition that tells them apart may be missing. Equal entries are not always repeated. Activity calls are given as the source filed them.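 The calls were made as follows, unless noted: active = compounds whose cell count with miR-34 switched on is under 0.7 times the count with it off; inactive = the rest.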

NAD(+) hydrolase SARM1 (Homo sapiens), sequence (Q6SZW1 whole entry, looked up, the tested form may be a part): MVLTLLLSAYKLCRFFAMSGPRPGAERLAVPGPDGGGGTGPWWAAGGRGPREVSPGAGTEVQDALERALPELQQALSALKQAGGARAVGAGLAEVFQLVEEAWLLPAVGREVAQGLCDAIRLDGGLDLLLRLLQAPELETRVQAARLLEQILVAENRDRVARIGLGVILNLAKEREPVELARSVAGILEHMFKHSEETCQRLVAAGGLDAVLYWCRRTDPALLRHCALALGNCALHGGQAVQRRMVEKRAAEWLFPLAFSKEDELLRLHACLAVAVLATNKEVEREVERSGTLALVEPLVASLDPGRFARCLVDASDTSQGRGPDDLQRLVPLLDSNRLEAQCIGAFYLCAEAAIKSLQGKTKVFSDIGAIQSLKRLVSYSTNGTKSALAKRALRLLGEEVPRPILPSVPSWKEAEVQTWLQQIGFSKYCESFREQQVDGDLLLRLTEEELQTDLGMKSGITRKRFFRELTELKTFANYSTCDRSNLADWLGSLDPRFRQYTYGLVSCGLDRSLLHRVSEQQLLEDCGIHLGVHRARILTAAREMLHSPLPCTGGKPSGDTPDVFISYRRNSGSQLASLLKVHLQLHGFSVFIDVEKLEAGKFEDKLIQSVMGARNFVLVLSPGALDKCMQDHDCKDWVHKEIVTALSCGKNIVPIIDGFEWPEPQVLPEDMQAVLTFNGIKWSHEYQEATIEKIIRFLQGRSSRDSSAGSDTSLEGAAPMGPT

One may read the inhibition as the drop in the measured response relative to a control, in per cent. With `O=C(O)P(=O)(O)O`, the fold change in experiment [1] (setting [13]) was 0.897 (inactive) and 0.894 (inactive); in experiment [1] (setting [14]), 0.852 and 3.28. Moreover, the cell count in experiment [1] (setting [15]) was 8080 and 11700; in [1] (setting [16]), 9010 and 13100. Further, the z-score in [2] (setting [17]) was -0.331 (inactive); in [2] (setting [18]), -0.123. Moreover, in [3], the remaining NAD was 10 nM (inactive). Besides, in experiment [4], the luciferase signal is 16 AU (inactive). For the same compound, the inhibition in experiment [5] (at 0.5 µM, stronger effect = higher value) is -17.5% (inactive); in experiment [5] (measured here: combination with BGB IC20, at 0.005 µM), -17.5%; in experiment [5] (measured here: combination with BGB IC40, at 0.005 µM) it was -19.7%; in [5] (setting [19]) it was -16.3%; in experiment [5] (measured here: combination with cisplatin, at 0.5 µM, stronger effect = higher value), -28.3%; in experiment [5] (measured here: combination with cisplatin, at 5 µM, stronger effect = higher value) it was -12.6%. Further, the inhibition in experiment [6] (BGB combo, at 5 µM) was -58%; in experiment [6] (at 0.5 µM), -36.9% (inactive); in [6] (cisplatin combo, at 5 µM), -60.9%; in [6] (measured here: with BGB IC20 combination, at 0.5 µM) it was -38.1%; in [6] (measured here: with cisplatin IC20 combination, at 0.5 µM) it was -23.4%; in experiment [6] (single agent, at 5 µM), -52.1%. Further, the inhibition was -19.7% in [7] (BGB IC20 combo, at 0.005 µM); -25.3% in experiment [7] (BGB IC40 combo, at 0.005 µM); -29.6% in [7] (BGB IC40 combo, at 0.05 µM); -22.4% (inactive) in [7] (at 0.5 µM); -29.6% in experiment [7] (cisplatin combo, at 0.05 µM); -36.7% in experiment [7] (cisplatin combo, at 0.5 µM). For the same compound, the inhibition in experiment [7] (cisplatin combo, at 5 µM) is -14%; in experiment [7] (measured here: 5 uM single agent, at 5 µM), -14.5%; in experiment [8] (at 0.5 µM) it was -51.1% (inactive); in [8] (setting [19]), -50.8%; in experiment [8] (measured here: combination with cisplatin, at 0.5 µM), -81.2%; in experiment [8] (measured here: combination with cisplatin, at 5 µM) it was -40.9%. Moreover, the inhibition was -23.4% (inactive) in [9] (at 0.5 µM); -66.1% in experiment [9] (measured here: with BGB IC20, at 0.5 µM); -35% in [9] (measured here: with BGB IC20, at 5 µM); 20.5% in [9] (measured here: with cisplatin IC20, at 0.5 µM); -22.8% in [9] (measured here: with cisplatin IC20, at 5 µM); -25.8% in experiment [9] (single agent, at 5 µM). The inhibition in [10] (at 0.5 µM) is -107% (inactive); in [10] (measured here: combination with BGB at IC20, at 0.5 µM) it was -77.3%; in experiment [10] (measured here: combination with cisplatin at IC20, at 0.5 µM), -148%; in [11] (at 0.5 µM), -14.1% (inactive); in experiment [11] (measured here: combo with BGB at IC20, at 0.5 µM), -16%; in experiment [11] (measured here: combo with cisplatin at IC20, at 0.5 µM), -17.1%.

As to `CN1CCN(C2=Nc3cc(F)ccc3Cc3ccccc32)CC1`, the fold change in experiment [1] (setting [13]) is 0.822 (inactive) and 0.853 (inactive); in experiment [1] (setting [14]) it was 1.3 and 0.98. Also, the cell count is 5980 and 8510 in experiment [1] (setting [15]); 7280 and 9980 in [1] (setting [16]). The z-score is -0.621 (inactive) in [2] (setting [17]); 0.127 in experiment [2] (setting [18]); -0.47 (inactive) and -0.18 (inactive) in experiment [12].

For `CC(=O)Nc1ccc(OCC(O)CNC(C)C)cc1` (stereo unspecified), the fold change was 0.852 (inactive) and 0.959 (inactive) in [1] (setting [13]); 1.35 and 1.11 in experiment [1] (setting [14]). The cell count was 8450 and 10300 in experiment [1] (setting [15]); 9920 and 10700 in [1] (setting [16]). For the same compound, the z-score in experiment [2] (setting [17]) is 0.00127 (inactive) and -0.285 (inactive); in experiment [2] (setting [18]), -0.287 and 0.516; in [12], 0.68 (inactive). For the same compound, the luciferase signal in [4] was 24 AU (inactive).

Turning to `CC(C(=O)O)c1ccc(C(=O)c2cccs2)cc1` (stereo unspecified), the fold change in experiment [1] (setting [13]) was 0.842 (inactive) and 0.947 (inactive) and 0.9 (inactive); in [1] (setting [14]) it was 1.16 and 0.84 and 2.46. Also, the cell count in experiment [1] (setting [15]) is 9210 and 7840 and 11900; in experiment [1] (setting [16]) it was 10900 and 8270 and 13200. For the same compound, the z-score in experiment [2] (setting [17]) is 0.0275 (inactive) and 0.475 (inactive); in [2] (setting [18]), -0.115 and -0.0807. Besides, the luciferase signal in experiment [4] was 92 AU (inactive).
